Active and inactive are the calls of the source.
test: optical density shifts of acrAB sulA E. coli – strain DRC41, OD650, 48 h, E. coli filamentation inducer project, primary screen (AID 1152); settings: higher = more signal, called active from +8 up or from −8 down;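 also: E. coli MC1000 strain DRC41 lacking acrAB efflux pump and sulA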

z-score, inactive:
[N-]=[N+]=Nc1ccccc1C[C@@]1(C(=O)NCC(O)CO)N=C(c2ccc(OCCCO)cc2)O[C@@H]1c1ccccc1 (some centres undefined) 0.445
C=C(CCCC)/C(=C/C[C@H](OC(=O)c1ccncc1)c1cccc(OCCO)c1)c1cnc2ccccc2c1 -0.639
COCCOC(=O)N1C(=O)[C@@]2(c3cc(C#Cc4ccc(OC)cc4)ccc31)[C@H](c1ccc(OCCO)cc1)N1[C@H](c3ccccc3)[C@H](c3ccccc3)OC(=O)[C@H]1[C@@H]2C(=O)NC[C@H](O)c1ccccc1 -0.0906
CCOC(=O)C1=CC[C@@H](c2ccc(OC)cc2)N(S(=O)(=O)c2ccc(C)cc2)[C@H]1c1ccc(C)cc1 -1.22
COCCOC(=O)N1C(=O)[C@@]2(c3cc(C#CCCO)ccc31)[C@H](c1ccc(OCCO)cc1)N1[C@H](c3ccccc3)[C@H](c3ccccc3)OC(=O)[C@H]1[C@@H]2C(=O)N1CCCCCCC1 -0.453
COC(=O)[C@@]1(Cc2ccc(F)cc2)[C@H]2c3cc(C(=O)N4CCCC4)n(Cc4cc(F)cc5c4OCOC5)c3C[C@H]2CN1C(=O)c1ccccc1 -2.25
C=C(CCCC)/C(=C/C[C@H](OC(=O)c1ccncc1)c1ccc(OCCO)cc1)c1cnc2ccccc2c1 0.339
C=CCOC(=O)[C@@H]1[C@H]2C(=O)O[C@H](c3ccccc3)[C@H](c3ccccc3)N2[C@H](c2ccc(OCCOC(=O)[C@H]3C[C@H]4C(=O)N5CCC[C@H]5C(=O)N4[C@H]3c3cccc(OCCO)c3)cc2)[C@@]12C(=O)Nc1ccc(I)cc12 -0.565
COc1ccc([Si](C)(C)[C@H]2[C@H](CC(=O)N3Cc4ccccc4C[C@H]3CO)O[C@@]3(C(=O)N(C)c4c(Br)cc(C)cc43)[C@@H]2C)cc1 -1.05
CCCC[C@H]1OB(O)C[C@H]2C1=C(COc1ccccc1)C[C@H]1C(=O)C=CC(=O)[C@H]12 1.55
COCCOC(=O)N1C(=O)[C@@]2(c3cc(C#CCC(C(=O)OC)C(=O)OC)ccc31)[C@H](C(=O)Nc1nc3ccccc3s1)[C@H]1C(=O)O[C@H](c3ccccc3)[C@H](c3ccccc3)N1[C@@H]2c1ccc(O)cc1 0.0976
COC(=O)[C@@]1(Cc2ccc(OC)cc2)[C@H]2c3cc(C(=O)N4CCCC4)n(Cc4ccc(Cl)c(C(F)(F)F)c4)c3C[C@H]2CN1C(=O)c1ccccc1 -0.557
Cc1ccc(F)cc1S(=O)(=O)N[C@H]1CCN(Cc2ccc(OC(C)C)cc2)C1 -4.19
COCCOC(=O)N1C(=O)[C@@]2(c3cc(C#CCNC(N)=O)ccc31)[C@H](C(=O)Nc1nc3ccccc3s1)[C@H]1C(=O)O[C@H](c3ccccc3)[C@H](c3ccccc3)N1[C@@H]2c1ccccc1OCCO 1.14
CCCCC(O)C1C=CC2C(=O)N(c3ccccc3)C(=O)C2N1Nc1ccc([N+](=O)[O-])cc1 (centres undefined) 0.372
CCCN1C(=O)[C@@]2(c3ccc([N+](=O)[O-])cc3)CC(=O)N(CC34CC5CC(CC(C5)C3)C4)[C@@H]2c2ccc(CO)cc21 -0.803
O=C1C=C(c2ccccc2)C(=O)C2=C1CC([C@H]1Oc3ccccc3S(=O)(=O)N3CCC[C@@H]13)=CC2 -0.0139
O=C1[C@H]2C=C(I)[C@H](C[C@@H]2OCCCCCCO)[C@@]12CO2 -1.02
N#Cc1ccc(-c2cccc(=O)o2)cc1 -0.729
N#Cc1ccc(NN2C(C(O)C3CC=CCC3)C=CC3C(=O)N(c4ccccc4)C(=O)C32)cc1 (centres undefined) -0.411
COC(=O)C(CC#Cc1ccc2c(c1)[C@]1(C(=O)N2)[C@H](c2ccc(OCCO)cc2)N2[C@H](c3ccccc3)[C@H](c3ccccc3)OC(=O)[C@H]2[C@@H]1C(=O)N1CCCCCCC1)C(=O)OC -0.598
COCCOC(=O)N1C(=O)[C@@]2(c3ccccc31)[C@H](c1ccc(O)cc1)N1[C@H](c3ccccc3)[C@H](c3ccccc3)OC(=O)[C@H]1[C@@H]2C(=O)N1CCCCCCC1 -0.59
COc1ccc(C(O)C2C=CC3C(=O)N(c4ccccc4)C(=O)C3N2Nc2ccc([N+](=O)[O-])cc2)c2ccccc12 (centres undefined) -1.31
O=C1c2ccccc2[C@@]2(Cc3ccccc3N(Cc3ccccc3)C2=O)[C@H](c2ccc(CO)cc2)N1Cc1ccccc1Cl -0.29

— PubChem BioAssay
